Several values for one entry are separate records, joined by “and”; a condition that tells them apart may be missing. Identical values can stand only once.
Tested on: HL-1
Experiment: cardiomyocyte survival under oxidative or metabolic stress – cell-based, panel, H9c2 and HL-1, ATP luminescence, set 2, SAR follow-up (AID 651871);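 further: cells exposed to stressor for 2 h before ATP readout; reference of the scale not given here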
Settings: H9c2/HL-1 cardiomyocytes, 2-deoxyglucose stress, with 2-deoxyglucose
[1] = run 14, at 79 µM (top of the series)

| Structure (SMILES) | activity (protection/inhibition) [1] | activity (protection/inhibition) (run 14, at 39.5 µM (top of the series)) |
| --- | --- | --- |
| CCOC(=O)c1cccc(NC(=O)CNC(=O)c2cc(-c3cc(OC)c(OC)c(OC)c3)nc3ccccc23)c1 | 83.5% | – |
| COc1ccc2nc(-c3cc(OC)c(OC)c(OC)c3)cc(C(=O)NCC(=O)Nc3ccc(C(C)=O)cc3)c2c1 | 66% | – |
| COc1ccc2c(c1OC)C(=O)N1c3ccccc3C(=O)N(Cc3cccc(Cl)c3Cl)C21 (centres undefined) | 56.3% and -4.31% | 31.8% |

Reference: PubChem BioAssay AID651871 (Sanford-Burnham Center for Chemical Genomics, 2012)
